In ChEMBL document CHEMBL1961873, “Compounds: GSK PKIS; Assays: Nanosyn kinase panel” (2012):

Target: Fibroblast growth factor receptor 2 (Homo sapiens) (UniProt P21802)
Settings: at 0.1 µM

Chain of Fibroblast growth factor receptor 2 (Homo sapiens) (P21802 22-821 limits assumed): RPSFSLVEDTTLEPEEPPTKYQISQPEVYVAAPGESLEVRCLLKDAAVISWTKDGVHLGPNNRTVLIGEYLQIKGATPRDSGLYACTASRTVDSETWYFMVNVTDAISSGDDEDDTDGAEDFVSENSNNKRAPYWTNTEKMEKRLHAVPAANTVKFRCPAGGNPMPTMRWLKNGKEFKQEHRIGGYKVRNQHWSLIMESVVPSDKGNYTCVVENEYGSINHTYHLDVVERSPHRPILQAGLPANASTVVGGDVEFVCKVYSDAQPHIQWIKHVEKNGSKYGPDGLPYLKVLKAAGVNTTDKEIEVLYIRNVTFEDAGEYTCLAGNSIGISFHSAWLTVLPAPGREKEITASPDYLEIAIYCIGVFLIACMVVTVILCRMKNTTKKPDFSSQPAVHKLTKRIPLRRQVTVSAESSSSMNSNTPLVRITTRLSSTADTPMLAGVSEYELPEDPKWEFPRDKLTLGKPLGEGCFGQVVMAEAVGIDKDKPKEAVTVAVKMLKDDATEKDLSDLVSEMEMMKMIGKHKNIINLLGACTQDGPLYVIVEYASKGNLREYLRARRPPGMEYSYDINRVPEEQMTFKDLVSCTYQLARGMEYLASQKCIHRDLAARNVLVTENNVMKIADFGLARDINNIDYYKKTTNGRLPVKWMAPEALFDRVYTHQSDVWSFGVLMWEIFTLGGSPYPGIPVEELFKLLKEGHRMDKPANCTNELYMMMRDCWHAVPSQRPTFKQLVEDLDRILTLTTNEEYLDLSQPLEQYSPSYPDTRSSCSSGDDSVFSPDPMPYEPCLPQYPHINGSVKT

Row | SMILES | inhibition [%]
1 | CCn1c(-c2nonc2N)nc2ccc(F)cc21 | 5.98
2 | [O-][S+]1CCN(Cc2ccc(-c3ccc4ncnc(Nc5ccc(OCc6ccccc6)c(Cl)c5)c4c3)o2)CC1 | 0.85
3 | N#Cc1cccc(Nc2nccc(-c3cnn4ncccc34)n2)c1 | 7.31
4 | CS(=O)(=O)CCNCc1nc(-c2ccc3ncnc(Nc4ccc(OCc5cccc(C(F)(F)F)c5)cc4)c3c2)cs1 | 6.08
5 | COC(=O)c1ccc2c(c1)C(=Cc1cc(Br)c(O)c(Br)c1)C(=O)N2 | 7.19
6 | NS(=O)(=O)c1cccc(-c2cc3ccncc3cc2OCc2ccccc2)c1 | 9.37
7 | COc1ccc(-c2nn3ncccc3c2-c2ccnc(Nc3cccc(C(F)(F)F)c3)n2)cc1 | 2.73
8 | Cc1cc(O)cc(C)c1/C=C/c1cncc(C(=O)N(C)C)c1 | 4.82
9 | COc1cc(/C=N/Nc2ncnc3c2cnn3C(C)C)ccc1O | 1.99
10 | CCOc1nccc2c1nc(-c1nonc1N)n2CC | 3.59
11 | Oc1cccc(-c2nc(-c3ccccc3)[nH]c2-c2ccncc2)c1 | 4
12 | Nc1nccc(C#Cc2cncnc2Nc2ccc(OCc3cccc(F)c3)c(Cl)c2)n1 | 4.45
13 | Cc1ccc2c(-c3ccnc(Nc4ccc5c(c4)OCCO5)n3)c(-c3ccc(C(F)(F)F)cc3)nn2n1 | -1.07
14 | CS(=O)(=O)Nc1cccc(-c2ccc3c(NC(=O)C4CC4)n[nH]c3c2)c1 | -3.44
15 | Cc1cc(-c2ccccn2)cc(C)c1/C=C/c1cncc(-c2nn[nH]n2)c1 | 4.22
16 | CN(C)CCCn1c(-c2nonc2N)nc2cnccc21 | 2.86
17 | Cc1cc(Cl)cc2c1NC(=O)C2=NNc1ccc(S(N)(=O)=O)cc1 | 1.45

Row | SMILES | inhibition [%]
18 | CN(c1ccc(NC(=O)Nc2ccc(OC(F)(F)F)cc2)cc1)c1ccnc(Nc2cccc(S(N)(=O)=O)c2)n1 | 16.2
19 | COc1cc2ncn(-c3cc(OCc4ccccc4S(C)(=O)=O)c(C#N)s3)c2cc1OC | 8.86
20 | Cc1ccc(O)cc1Nc1ccnc2ccc(S(C)(=O)=O)cc12 | 5.74
21 | CN1CCN(C(=O)c2ccc(NC(=O)Nc3ccc(N(C)c4ccnc(Nc5ccc(CS(C)(=O)=O)cc5)n4)cc3)cc2)CC1 | 6.7
22 | COC(=O)Nc1nc2cc(Oc3ccc(NC(=O)Nc4cccc(Br)c4)cc3)ccc2[nH]1 | 1.09
23 | NS(=O)(=O)c1ccc(N/N=C2\C(=O)Nc3ccc(Cl)cc32)cc1 | 2.43
24 | Cc1nc(-c2ccccc2)n2nc(NCCCN3CCOCC3)ncc12 | 3.94
25 | COc1cc(Nc2nccc(-c3cnn4ncccc34)n2)cc(OC)c1 | 1.71
26 | NS(=O)(=O)c1cccc(Nc2cc(-c3ccc(F)cc3)n[nH]2)c1 | 0.78
27 | COc1ccc2ncnc(Nc3ccc(OCc4ccccc4)cc3)c2c1 | 1.22
28 | Cc1ccc2c(c1)/C(=N/Nc1ccc(S(N)(=O)=O)cc1)C(=O)N2 | 2.39
29 | Cc1ccc(C(=O)NC2CC2)cc1-c1ccc2[nH]ncc2c1 | -3.95
30 | NS(=O)(=O)c1ccc(NC=C2C(=O)Nc3ccc4ncsc4c32)cc1 | 31.5
31 | CCS(=O)(=O)c1ccc(OC)c(Nc2ncc(-c3cccc(OC)c3)o2)c1 | 30.9
32 | c1ccc(Cc2nc3ccc(Nc4ncnc5ccccc45)cc3[nH]2)cc1 | 5.23
33 | NC(=O)c1cccc(Nc2nccc(Nc3cccc(F)c3)n2)c1 | 2.81
34 | CCCN1CCCC(c2ccc(Nc3nc(Nc4cc(F)ccc4C(N)=O)c4cc[nH]c4n3)c(OC)c2)C1 (stereo not drawn) | 4.31

Target: Fibroblast growth factor receptor 2 (Homo sapiens) (UniProt P21802)
Settings: at 1 µM

Row | SMILES | inhibition [%]
35 | CCn1c(-c2nonc2N)nc2ccc(F)cc21 | 4.55
36 | [O-][S+]1CCN(Cc2ccc(-c3ccc4ncnc(Nc5ccc(OCc6ccccc6)c(Cl)c5)c4c3)o2)CC1 | 3.74
37 | N#Cc1cccc(Nc2nccc(-c3cnn4ncccc34)n2)c1 | 23.4
38 | CS(=O)(=O)CCNCc1nc(-c2ccc3ncnc(Nc4ccc(OCc5cccc(C(F)(F)F)c5)cc4)c3c2)cs1 | 5.8
39 | COC(=O)c1ccc2c(c1)C(=Cc1cc(Br)c(O)c(Br)c1)C(=O)N2 | 8.86
40 | NS(=O)(=O)c1cccc(-c2cc3ccncc3cc2OCc2ccccc2)c1 | 15.6
41 | COc1ccc(-c2nn3ncccc3c2-c2ccnc(Nc3cccc(C(F)(F)F)c3)n2)cc1 | 0.17
42 | Cc1cc(O)cc(C)c1/C=C/c1cncc(C(=O)N(C)C)c1 | 5.81
43 | COc1cc(/C=N/Nc2ncnc3c2cnn3C(C)C)ccc1O | 7.97
44 | CCOc1nccc2c1nc(-c1nonc1N)n2CC | 10.6
45 | Oc1cccc(-c2nc(-c3ccccc3)[nH]c2-c2ccncc2)c1 | 9.16
46 | Nc1nccc(C#Cc2cncnc2Nc2ccc(OCc3cccc(F)c3)c(Cl)c2)n1 | 8.42
47 | Cc1ccc2c(-c3ccnc(Nc4ccc5c(c4)OCCO5)n3)c(-c3ccc(C(F)(F)F)cc3)nn2n1 | 0.36
48 | CS(=O)(=O)Nc1cccc(-c2ccc3c(NC(=O)C4CC4)n[nH]c3c2)c1 | 5.34
49 | Cc1cc(-c2ccccn2)cc(C)c1/C=C/c1cncc(-c2nn[nH]n2)c1 | 7.33
50 | CN(C)CCCn1c(-c2nonc2N)nc2cnccc21 | 6.36
51 | Cc1cc(Cl)cc2c1NC(=O)C2=NNc1ccc(S(N)(=O)=O)cc1 | 3.49

Row | SMILES | inhibition [%]
52 | CN(c1ccc(NC(=O)Nc2ccc(OC(F)(F)F)cc2)cc1)c1ccnc(Nc2cccc(S(N)(=O)=O)c2)n1 | 53.9
53 | COc1cc2ncn(-c3cc(OCc4ccccc4S(C)(=O)=O)c(C#N)s3)c2cc1OC | 31.6
54 | Cc1ccc(O)cc1Nc1ccnc2ccc(S(C)(=O)=O)cc12 | 14.5
55 | CN1CCN(C(=O)c2ccc(NC(=O)Nc3ccc(N(C)c4ccnc(Nc5ccc(CS(C)(=O)=O)cc5)n4)cc3)cc2)CC1 | 12.8
56 | COC(=O)Nc1nc2cc(Oc3ccc(NC(=O)Nc4cccc(Br)c4)cc3)ccc2[nH]1 | 3.33
57 | NS(=O)(=O)c1ccc(N/N=C2\C(=O)Nc3ccc(Cl)cc32)cc1 | 14.7
58 | Cc1nc(-c2ccccc2)n2nc(NCCCN3CCOCC3)ncc12 | 11.8
59 | COc1cc(Nc2nccc(-c3cnn4ncccc34)n2)cc(OC)c1 | 23
60 | NS(=O)(=O)c1cccc(Nc2cc(-c3ccc(F)cc3)n[nH]2)c1 | 9.22
61 | COc1ccc2ncnc(Nc3ccc(OCc4ccccc4)cc3)c2c1 | 2.56
62 | Cc1ccc2c(c1)/C(=N/Nc1ccc(S(N)(=O)=O)cc1)C(=O)N2 | 27.2
63 | Cc1ccc(C(=O)NC2CC2)cc1-c1ccc2[nH]ncc2c1 | -3.78
64 | NS(=O)(=O)c1ccc(NC=C2C(=O)Nc3ccc4ncsc4c32)cc1 | 63.8
65 | CCS(=O)(=O)c1ccc(OC)c(Nc2ncc(-c3cccc(OC)c3)o2)c1 | 68.2
66 | c1ccc(Cc2nc3ccc(Nc4ncnc5ccccc45)cc3[nH]2)cc1 | 7.58
67 | NC(=O)c1cccc(Nc2nccc(Nc3cccc(F)c3)n2)c1 | 13
68 | CCCN1CCCC(c2ccc(Nc3nc(Nc4cc(F)ccc4C(N)=O)c4cc[nH]c4n3)c(OC)c2)C1 (stereo not drawn) | 5.74
